The record followed here is PubChem BioAssay (Tox21).

A short description of assay [1]: qHTS assay to identify small molecule antagonists of the thyroid receptor (TR) signaling pathway (AID 743065). Also: series mostly up to about 70 µM; nearly all actives have a fitted effect of over 55% in size. Put shortly: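 Antagonism measured as loss of luciferase signal in GH3 cells stably carrying a TRE-luciferase reporter, co-treated with compound and T3 (1 nM final) for 23.5 h at 37 C. Viability was read in the same well by CellTiter-Fluor.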
On the technique in general: Quantitative high-throughput screening tests each substance at several concentrations.

For assay [2], the system named is thyroid hormone receptor (rat, GH3 cells). Nature of the assay: qHTS assay to identify small molecule agonists of the thyroid receptor (TR) signaling pathway (AID 743066; calls by dose curve).
Assay [3] can be described thus: qHTS assay to identify small molecule antagonists of the estrogen receptor alpha (ER-alpha) signaling pathway - cell viability counter screen (AID 743074; calls by dose curve;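 also: HEK293 cells carrying ER-alpha-UAS-bla reporter stimulated with 17beta-estradiol; nearly all actives have a fitted effect of over 45% in size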).
Assay [4] in a line: qHTS assay to identify small molecule antagonists of the estrogen receptor alpha (ER-alpha) signaling pathway using the BG1 cell line - cell viability counter screen (AID 743081).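 Also: compound given together with 17beta-estradiol as the ER stimulus; series mostly up to about 70 µM; nearly all actives have a fitted effect of over 45% in size.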
The next assay addresses Aromatase (Homo sapiens) (UniProt P11511). In words: qHTS assay to identify aromatase inhibitors (AID 743083). Also: series mostly up to about 70 µM; nearly all actives have a fitted effect of over 55% in size.
A short description of assay [5]: qHTS assay to identify aromatase inhibitors - cell viability counter screen (AID 743084).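 Also: cells stimulated with testosterone during compound exposure; nearly all actives have a fitted effect of over 55% in size.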
A short description of assay [6]: qHTS assay to identify small molecule that activate the aryl hydrocarbon receptor (AhR) signaling pathway - cell viability counter screen (AID 743086). Also: series mostly up to about 70 µM; nearly all actives have a fitted effect of over 45% in size. The procedure, abridged: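 Cytotoxicity counter screen: CellTiter-Fluor signal (30 min, 37 C) in 4000 HepG2 cells/well carrying the DRE-luciferase reporter, following 24 h compound exposure at 37 C.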
The target of assay [7] is Peroxisome proliferator-activated receptor gamma (Homo sapiens) (UniProt P37231). In words: qHTS assay to identify small molecule agonists of the peroxisome proliferator-activated receptor gamma (PPARg) signaling pathway (AID 743094; active = well fitted activation curve with a large enough effect in the signal ratio in the repeat runs, not every such curve was filed as active; the % refers to the signal ratio). Put shortly: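 GeneBLAzer PPARg UAS-bla HEK293H cells were plated, rested 5 h, then exposed to compounds for 17 h at 37C. Beta-lactamase activity was read by LiveBLAzer B/G FRET substrate fluorescence after 1 h at room temperature.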

The target is the same in assay [8]. Nature of the assay: qHTS assay to identify small molecule antagonists of the peroxisome proliferator-activated receptor gamma (PPARg) signaling pathway (AID 743191; calls by dose curve; also: series mostly up to about 63 µM; nearly all actives have a fitted effect of over 30% in size). Put shortly: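 Beta-lactamase reporter under UAS control in HEK293H PPARg-bla cells; compound treatment 17 h at 37C. Read-out: fluorescence intensity after 1 h room-temperature incubation with LiveBLAzer B/G FRET substrate.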

Assay [9] is described as follows: qHTS assay to identify small molecule antagonists of the peroxisome proliferator-activated receptor gamma (PPARg) signaling pathway - cell viability counter screen (AID 743194). Also: nearly all actives have a fitted effect of over 55% in size. The procedure, abridged: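 Viability was measured as CellTiter-Glo luminescence in GeneBLAzer PPARg UAS-bla HEK293H cells. These cells had been exposed 17 h at 37 C to compounds together with rosiglitazone at 50 nM final, with the beta-lactamase readout taken in the same wells.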

The nature of assay [10]: qHTS assay for small molecule agonists of the antioxidant response element (ARE) signaling pathway - cell viability counter screen (AID 743203; calls by dose curve; also: nearly all actives have a fitted effect of over 55% in size). The procedure, abridged:
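ARE-bla HepG2 cells were plated, rested 5 h at 37C/5% CO2, then exposed to compounds in DMSO for 16 h. Viability was read as CellTiter-Glo luminescence after 30 min at room temperature, in the same wells as the ARE screen.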

Assay [11] is described as follows: qHTS assay for small molecule activators of the heat shock response signaling pathway - cell viability counter screen (AID 743209). Also: nearly all actives have a fitted effect of over 50% in size. The procedure, abridged: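 HSE-bla HeLa cells plated overnight, then exposed to Tox21 compounds (23 nL in DMSO) for 5 h at 37 C. After the bla reporter read, CellTiter-Glo was added in the same wells and luminescence read after 30 min at room temperature.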

Assay [12] is described as follows: qHTS assay for small molecule activators of the heat shock response signaling pathway (AID 743210; active = well fitted activation curve with a large enough effect in the signal ratio in the repeat runs, with a control signal flat, not every such curve was filed as active; the % refers to the signal ratio;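 also: HeLa cells with beta-lactamase reporter driven by heat shock elements; series mostly up to about 63 µM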). The procedure, abridged:
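HeLa HSE-bla cells, overnight plating; cpd in DMSO 5 h, 37 C; LiveBLAzer B/G FRET substrate 2.5 h RT; fluorescence intensity read.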

Assay [13] is described as follows: qHTS assay to identify small molecule agonists of the peroxisome proliferator-activated receptor delta (PPARd) signaling pathway - cell viability counter screen (AID 743211). Also: nearly all actives have a fitted effect of over 55% in size. The procedure, abridged: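 Counter screen for cytotoxicity run in parallel with the PPARd reporter screen. Beta-lactamase reporter HEK293H cells exposed to compounds 17 h; ATP-based CellTiter-Glo luminescence quantified viability.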

For assay [14], the target named is Aryl hydrocarbon receptor (Homo sapiens) (UniProt P35869). Nature of the assay: qHTS assay to identify small molecule that activate the aryl hydrocarbon receptor (AhR) signaling pathway (AID 743085).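 Also: HG2L7.5c1 human HepG2 liver cells with stably integrated DRE-driven firefly reporter; series mostly up to about 70 µM; nearly all actives have a fitted effect of over 15% in size.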 Put shortly: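 Compounds were tested in HepG2 hepatocellular carcinoma cells harbouring a stably integrated luciferase gene under control of 20 DREs. Increased reporter signal after 24 h treatment at 37C was taken as AhR activation.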

Assay [15] concerns the target Estrogen receptor (Homo sapiens) (UniProt P03372). In words: qHTS assay to identify small molecule antagonists of the estrogen receptor alpha (ER-alpha) signaling pathway (AID 743069; active = well fitted curve in the direction sought with a large enough effect in the signal ratio in the repeat runs, not every such curve was filed as active; the % refers to the signal ratio). Put shortly: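 ER-alpha-UAS-bla GripTite HEK293 line; 2% charcoal-stripped FBS overnight; plated, 4 hr 37C/5% CO2; cpd in DMSO + 17beta-estradiol, 18 hr 37C; LiveBLAzer B/G FRET substrate 2 hr RT; fluorescence intensity.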

Assay [16] has the same target. In words: qHTS assay to identify small molecule agonists of the estrogen receptor alpha (ER-alpha) signaling pathway (AID 743075; calls by dose curve;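 also: HEK293 GripTite cells with ER-alpha and UAS-driven beta-lactamase reporter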).
Assay [17] shares this target. Nature of the assay: qHTS assay to identify small molecule agonists of the estrogen receptor alpha (ER-alpha) signaling pathway using the BG1 cell line (AID 743079). Also: nearly all actives have a fitted effect of over 20% in size. Also: potency is read from the fitted curve at half-maximal effect.
The nature of assay [18]: qHTS assay to identify small molecule antagonists of the estrogen receptor alpha (ER-alpha) signaling pathway using the BG1 cell line (AID 743080; calls by dose curve;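 also: BG1 cells stimulated with 17beta-estradiol alongside compound; series mostly up to about 70 µM; nearly all actives have a fitted effect of over 25% in size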). Put shortly: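 Luminescence from a 4×ERE-luciferase reporter in BG1-Luc-4E2 cells served as read-out. Cells, pre-cultured 5 days in stripped-serum phenol-red-free medium, were exposed to compound with 17beta-estradiol co-stimulation for 21.5 h at 37 C.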

The nature of assay [19]: qHTS assay for small molecule agonists of the antioxidant response element (ARE) signaling pathway (AID 743202; active = well fitted activation curve with a large enough effect in the signal ratio in the repeat runs, not every such curve was filed as active; the % refers to the signal ratio). The procedure, abridged: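 Quantitative high-throughput format in HepG2 cells bearing an integrated ARE-beta-lactamase reporter. Compound exposure lasted 16 h at 37 C, and fluorescence was read 2 h after adding LiveBLAzer B/G substrate at room temperature.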

The structures appear in SMILES notation. Inconclusive results are not listed. Unmarked numbers belong to inactive results. Active and inactive are the calls of the source. Unless noted, calls follow the shape of the dose curve; as a rule, active = well fitted curve in the direction sought with a large enough effect in the repeat runs; inconclusive = weak or mixed curves; inactive = no such curve, though single readings can be large; an effect the other way counts as inactive or inconclusive.

Chain of Aryl hydrocarbon receptor (Homo sapiens) (P35869 whole entry, looked up): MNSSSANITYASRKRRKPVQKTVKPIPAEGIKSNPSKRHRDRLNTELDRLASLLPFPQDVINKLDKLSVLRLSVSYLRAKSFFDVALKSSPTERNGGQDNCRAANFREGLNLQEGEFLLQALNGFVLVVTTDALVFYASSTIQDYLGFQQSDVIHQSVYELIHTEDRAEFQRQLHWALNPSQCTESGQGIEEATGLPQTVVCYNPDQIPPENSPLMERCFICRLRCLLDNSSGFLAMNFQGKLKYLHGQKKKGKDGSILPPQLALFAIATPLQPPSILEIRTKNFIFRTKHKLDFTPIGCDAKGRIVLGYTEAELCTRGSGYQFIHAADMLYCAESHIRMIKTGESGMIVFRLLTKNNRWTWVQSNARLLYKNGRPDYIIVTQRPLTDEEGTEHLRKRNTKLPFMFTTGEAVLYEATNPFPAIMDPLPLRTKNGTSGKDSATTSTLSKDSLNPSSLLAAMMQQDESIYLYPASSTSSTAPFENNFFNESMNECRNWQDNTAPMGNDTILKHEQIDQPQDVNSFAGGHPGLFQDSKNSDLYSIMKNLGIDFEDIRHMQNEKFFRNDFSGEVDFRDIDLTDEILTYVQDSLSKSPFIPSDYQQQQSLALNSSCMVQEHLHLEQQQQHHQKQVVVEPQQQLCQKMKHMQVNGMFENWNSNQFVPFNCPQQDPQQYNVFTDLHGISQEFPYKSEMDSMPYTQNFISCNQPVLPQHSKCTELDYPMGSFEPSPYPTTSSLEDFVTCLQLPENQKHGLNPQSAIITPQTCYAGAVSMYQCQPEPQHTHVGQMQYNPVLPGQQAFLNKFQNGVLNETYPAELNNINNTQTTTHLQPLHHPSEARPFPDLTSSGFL
Chain of Aromatase (Homo sapiens) (P11511 whole entry, looked up): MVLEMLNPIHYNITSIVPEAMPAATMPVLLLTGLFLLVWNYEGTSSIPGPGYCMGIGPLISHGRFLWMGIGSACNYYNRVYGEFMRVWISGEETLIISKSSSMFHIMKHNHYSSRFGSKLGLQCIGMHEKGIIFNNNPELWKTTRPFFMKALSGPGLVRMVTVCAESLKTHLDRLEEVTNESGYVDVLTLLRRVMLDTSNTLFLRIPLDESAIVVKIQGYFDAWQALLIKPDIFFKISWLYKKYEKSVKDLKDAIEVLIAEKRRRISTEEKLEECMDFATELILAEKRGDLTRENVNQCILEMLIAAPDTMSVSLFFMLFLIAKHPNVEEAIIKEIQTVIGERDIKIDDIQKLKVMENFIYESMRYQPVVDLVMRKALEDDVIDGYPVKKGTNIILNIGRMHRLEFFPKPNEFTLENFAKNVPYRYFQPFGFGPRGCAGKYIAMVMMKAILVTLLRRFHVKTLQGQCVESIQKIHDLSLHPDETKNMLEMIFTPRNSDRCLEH
Chain of Estrogen receptor (Homo sapiens) (P03372 whole entry, looked up): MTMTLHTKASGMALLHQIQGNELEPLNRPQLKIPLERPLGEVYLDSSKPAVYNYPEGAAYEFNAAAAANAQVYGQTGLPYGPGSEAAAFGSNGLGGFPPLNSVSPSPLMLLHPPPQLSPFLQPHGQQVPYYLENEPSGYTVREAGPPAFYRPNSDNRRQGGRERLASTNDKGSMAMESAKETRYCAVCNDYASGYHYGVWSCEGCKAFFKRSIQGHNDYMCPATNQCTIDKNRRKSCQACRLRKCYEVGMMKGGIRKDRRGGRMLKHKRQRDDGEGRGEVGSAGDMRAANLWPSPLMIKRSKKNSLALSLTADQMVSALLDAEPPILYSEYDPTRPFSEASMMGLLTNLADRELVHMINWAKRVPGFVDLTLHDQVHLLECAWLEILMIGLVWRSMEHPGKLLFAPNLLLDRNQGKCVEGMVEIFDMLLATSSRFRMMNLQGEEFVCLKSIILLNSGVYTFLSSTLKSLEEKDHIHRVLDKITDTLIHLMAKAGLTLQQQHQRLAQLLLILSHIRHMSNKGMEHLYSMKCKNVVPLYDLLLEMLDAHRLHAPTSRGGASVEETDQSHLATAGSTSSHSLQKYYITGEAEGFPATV
Chain of Peroxisome proliferator-activated receptor gamma (Homo sapiens) (P37231 whole entry, looked up): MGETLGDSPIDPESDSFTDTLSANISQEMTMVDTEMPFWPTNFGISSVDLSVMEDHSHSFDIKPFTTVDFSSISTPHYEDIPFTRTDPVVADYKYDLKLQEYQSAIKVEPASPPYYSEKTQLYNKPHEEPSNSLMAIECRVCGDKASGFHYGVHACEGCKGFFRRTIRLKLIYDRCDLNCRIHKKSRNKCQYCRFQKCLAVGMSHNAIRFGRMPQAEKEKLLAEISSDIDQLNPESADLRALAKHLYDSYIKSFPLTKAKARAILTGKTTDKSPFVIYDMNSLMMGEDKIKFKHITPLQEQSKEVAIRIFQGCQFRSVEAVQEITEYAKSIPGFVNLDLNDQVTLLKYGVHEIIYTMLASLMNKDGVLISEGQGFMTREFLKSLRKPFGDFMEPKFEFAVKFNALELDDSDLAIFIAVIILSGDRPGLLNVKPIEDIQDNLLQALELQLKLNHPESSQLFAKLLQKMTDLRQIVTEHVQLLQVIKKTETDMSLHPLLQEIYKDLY

Consider `O=S(=O)(O)c1cc(I)c(O)c2ncccc12`, for which the Potency entry (in assay [1]; in assay [2]; in assay [3]; with Aromatase (Homo sapiens); in assay [11]) was “inactive” each time. Moreover, the molecule was called inactive in [4], in [5], in assay [6], in [7], in assay [8] and in assay [9]. Moreover, the molecule was called inactive in assay [10], in [12] and in assay [13].

With `CC(=O)c1c(C)cc(C(C)(C)C)cc1C`, the Potency entry (in assay [1]; in [2]; in assay [3]; with Aromatase (Homo sapiens); in assay [14]) was “inactive” in each case. Moreover, the call in [4], in assay [5], in assay [6], in [7], in assay [10] and in [12] was inactive. Moreover, the molecule was classed as inactive in assay [13].

Consider `BrCCOc1ccccc1`, for which the molecule was called inactive in assay [15], in assay [4], in assay [5], in [6], in [7] and in [10]. Further, the Potency entry (in [3]; in assay [16]; in assay [17]; in assay [18]; in the assay with Aromatase (Homo sapiens); in [14]) was “inactive” throughout. Moreover, the Potency result in assay [19] is “inactive”.

Consider `CC(=O)c1ccc(O)c(C(N)=O)c1`, for which the result in [8], in [9], in assay [10], in assay [12] and in assay [13] was inactive. The Potency entry in assay [19] and in assay [11] was “inactive” each time.

As for `O=c1[nH]c(=O)c2cn[nH]c2[nH]1`, the Potency result (in assay [3]; in the assay with Aromatase (Homo sapiens); in assay [14]; in assay [19]) was “inactive” each time. Moreover, the molecule was called inactive in assay [4], in assay [5], in assay [7], in assay [8], in assay [9] and in assay [10]. For the same molecule, the molecule was classed as inactive in assay [12] and in assay [13].

Take `CC(C)(C)c1ccc(C(=O)CCCCl)cc1`: the result in [9], in assay [10] and in assay [12] was inactive. For the same molecule, the Potency entry in assay [19] and in assay [11] was “inactive” throughout.

Consider `CCN1CCN(C(=O)N[C@@H](C(=O)N[C@@H]2C(=O)N3C(C(=O)O)=C(CSc4nnnn4C)CS[C@H]23)c2ccc(O)cc2)C(=O)C1=O`, for which the result in [15], in assay [4], in assay [5], in assay [6], in assay [7] and in assay [10] was inactive. The outcome in assay [12] was inactive. In addition, the Potency result (in assay [3]; in [16]; in [17]; in assay [18]; with Aromatase (Homo sapiens); in [11]) was “inactive” in each case.

As to `CC(C)(C)NCC(O)COc1cccc2c1CCC(=O)N2` (stereo not drawn), the Potency entry (in assay [3]; with Aromatase (Homo sapiens); in assay [14]; in assay [19]; in assay [11]) was “inactive” throughout. In addition, the call in assay [4], in assay [6], in assay [7], in assay [8], in assay [9] and in assay [10] was inactive. Besides, the molecule was classed as inactive in [12] and in assay [13].

As to `CCCc1ncc(C(=O)O)s1`, the outcome in assay [8], in [9], in [10], in assay [12] and in [13] was inactive. Moreover, the Potency entry in assay [19] and in assay [11] was “inactive” throughout.

With `CCCCCCCCCCCC(C)=O`, the result in assay [15], in [4], in [5], in [6], in assay [7] and in [8] was inactive. For the same molecule, the outcome in [9], in assay [10] and in assay [12] was inactive. In addition, the Potency result (in assay [3]; in assay [18]; with Aromatase (Homo sapiens); in assay [14]; in assay [19]) was “inactive” in each case. The Potency in [17] is 17.2 µM (active).

Turning to `O=C1CCCc2c(O)cccc21`, the result in assay [8], in assay [10] and in [12] was inactive. In [11], the Potency entry is “inactive”.

As to `COc1cc(S(N)(=O)=O)cc(C(=O)O)c1OC`, the result in [9], in assay [10], in [12] and in assay [13] was inactive. For the same molecule, the Potency entry in assay [19] and in [11] was “inactive” each time.

Take `CC(=O)OCC(=O)[C@@]1(O)CC[C@H]2[C@@H]3CCC4=CC(=O)C=C[C@]4(C)[C@H]3[C@@H](O)C[C@@]21C`: the Potency entry (in assay [3]; in the assay with Aromatase (Homo sapiens); in assay [19]) was “inactive” in each case. Moreover, in assay [17], the Potency is 11.9 µM (active). The molecule was called inactive in assay [4], in assay [5], in assay [6], in [9], in assay [10] and in [13].

Consider `CCCC[O][Al]([O]CCCC)[O]CCCC`, for which the Potency entry (in assay [3]; in the assay with Aromatase (Homo sapiens); in [14]; in assay [19]; in [11]) was “inactive” throughout. Also, the outcome in [4], in assay [5], in assay [6], in [7], in assay [8] and in assay [12] was inactive. In assay [13], the molecule was called inactive.

Regarding `CC(=O)SC[C@@H](C)C(=O)N1CCC[C@H]1C(=O)N[C@@H](Cc1ccccc1)C(=O)O`, the molecule was classed as inactive in assay [15], in assay [4], in [5], in assay [7], in assay [8] and in [9]. For the same molecule, the call in [12] and in assay [13] was inactive. Further, the Potency result (in [3]; in assay [16]; in assay [17]; in assay [18]; in the assay with Aromatase (Homo sapiens); in assay [14]) was “inactive” in each case. Moreover, the Potency entry in assay [19] and in assay [11] was “inactive” in each case.

On to `C[C@@H]1CCC[C@H](C)N1CCCC(O)(c1ccccc1)c1ccccn1` (stereo partly drawn), for which the molecule was called inactive in assay [8], in assay [9], in assay [10], in [12] and in assay [13]. Also, the Potency result in assay [19] and in assay [11] was “inactive” throughout.

On to `N=C(N)N`, for which the Potency entry (in assay [3]; with Aromatase (Homo sapiens); in assay [14]; in assay [19]; in assay [11]) was “inactive” each time. The molecule was classed as inactive in [4], in [5], in [6], in assay [7], in assay [9] and in [12]. The outcome in [13] was inactive.

Regarding `C[C@H]1COc2c(C3(N)CC3)c(F)cc3c(=O)c(C(=O)O)cn1c23`, the Potency entry (in [3]; with Aromatase (Homo sapiens); in assay [14]; in assay [19]; in assay [11]) was “inactive” in each case. For the same molecule, the molecule was called inactive in assay [4], in assay [5], in assay [6], in assay [7], in [8] and in assay [9]. The molecule was classed as inactive in assay [10], in assay [12] and in [13].

Regarding `CCOC(=O)CN1CCCC1=O`, the call in assay [9], in assay [10], in assay [12] and in [13] was inactive. Also, the Potency entry in assay [19] and in assay [11] was “inactive” in each case.
